Molecules are shown by their SMILES. Among all 300,000 compounds or so, about 2,400 (0.8%) were called active.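 How the source made its calls: active means Every replicate reaches about 75%, or at least half do and their mean reaches it too (limit read from the data); inconclusive means At least half of replicates reach the limit but their mean does not; inactive means Under half of replicates reach the limit.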 What follows is part of a selection rich in actives, with near analogues and random picks from the rest.

This assay in a line: inhibitors of cytokine-induced beta cell apoptosis, primary screen, luminescence (AID 435005).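 Further: 0% = cytokine-treated negative control wells and 100% = positive control rescue; higher means more ATP so stronger rescue from cytokine killing.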 To be noted: INS-1E cytokine-induced death, ATP luminescence, 48 h; active compounds read high; percent of positive-control rescue, neutral wells zero; concentration not given here.
Take `CCOc1ccc(NC(=O)CCC(=O)N/N=C/c2ccc([N+](=O)[O-])s2)cc1`: the protection from apoptosis was -9.66% (inactive). The same measure for `CCOc1ccc(CN2CCCN(C)CC2)cc1`: -3.58% (inactive); for `CC(=O)Nc1ccc(NC(=O)COc2ncnc3ccccc23)cc1`: 1.06% (inactive); for `Cc1ccc(NC(=O)C2CCC(C(C)(C)C)CC2)cc1S(=O)(=O)N1CCOCC1` (centres undefined): 6.89% (inactive).

For `CN(C)c1nc(Nc2ccc(Cl)c(Cl)c2)nc(N(C)C)n1`, the protection from apoptosis is 2.44% (inactive).

`CC(C)n1cnc2c(NCc3ccccc3)cc(N[C@@H](CO)Cc3ccccc3)cc21`: the protection from apoptosis is 135% (active). With `Cc1csc2nc(COC(=O)c3cccc(N(C)C)c3)cc(=O)n12`, the protection from apoptosis is 0.447% (inactive).

With `CC(=O)NCCC(=O)Nc1nc(-c2ccc3c(c2)OCCO3)cs1`, the protection from apoptosis is -3.86% (inactive). The same measure for `C=CC(COCc1ccccc1)N(CC(=O)OC)S(=O)(=O)c1cc(Br)ccc1OC` (centres undefined): 1.07% (inactive). For the molecule `O=C(/C(=C/c1cccc(Cl)c1)c1nc2ccccc2[nH]1)c1ccccc1`, the protection from apoptosis is 101% (active). Consider `COc1ccc(C2CC(c3ccc(Cl)cc3Cl)Nc3nc(N)nn32)cc1OC` (centres undefined), for which the protection from apoptosis is -0.0368% (inactive).

`COc1ccc(N(C(=O)c2cccnc2)S(=O)(=O)c2ccc3c(c2)n(C)c(=O)n3C)cc1`: the protection from apoptosis is -8.54% (inactive). For `Cc1ccc(C)c(NS(=O)(=O)c2ccc(OCC(=O)NCc3cccnc3)cc2)c1`, the protection from apoptosis was 99.2% (active). The same measure for `CC(Sc1nnc(C2CC2)n1C1CC1)C(=O)Nc1ccc(C(N)=O)cc1` (centres undefined): -0.98% (inactive). In the case of `COc1cccc(NC(=O)CSc2nnc(C3CCCCC3)n2N)c1` it was -3.75% (inactive); in that of `Cc1cc(CN(C)C(=O)c2cc(COc3ccc(C)c(C)c3)on2)n[nH]1`, -0.122% (inactive). With `Cc1ccc(-c2nn(-c3ccccc3)cc2C(=O)NC2CCC(O)CC2)cc1` (centres undefined), the protection from apoptosis is 1.53% (inactive).

In the case of `CC(C)c1ccc(Cc2nnc(NCCCO)[nH]c2=O)cc1`, the protection from apoptosis was -1.74% (inactive).

Turning to `Cc1ccc(OCC(=O)Nc2ccccc2C(=O)NC2CC2)cc1`, the protection from apoptosis is -2.93% (inactive). In the case of `O=C(CN1CCc2ccccc2C1)Nc1cccc(S(=O)(=O)N2CCOCC2)c1` it was 0.0837% (inactive); in that of `O=C(COC(=O)c1n[nH]c2ccccc12)Nc1ccccc1Br`, 2.52% (inactive). `CC(C)(C)C(=O)Nc1ccc(C(=O)N/N=C/c2ccccc2OC(=O)c2ccc(Cl)cc2Cl)cc1`: the protection from apoptosis is 87.8% (active). Regarding `CN(C)S(=O)(=O)c1cccc(NC(=O)COc2ccc3ccccc3c2)c1`, the protection from apoptosis was -1.11% (inactive).

Regarding `O=C(Nc1ccon1)c1nc[nH]c1C(=O)NCc1ccccc1`, the protection from apoptosis is 2.59% (inactive).

On to `COc1ccc(Cc2nnc(N/N=C/c3ccccc3O)[nH]c2=O)cc1OC`, for which the protection from apoptosis was 85.2% (active). In the case of `COc1ccc(C(=O)O)cc1S(=O)(=O)NC1CCN(Cc2ccccc2)CC1`, the protection from apoptosis was -4.08% (inactive). As for `COC(=O)c1ccc(NC(=O)c2ccccc2NS(=O)(=O)c2ccccc2)cc1`, the protection from apoptosis is 32.1% (inactive). For `COc1ccc(CCNC(=O)COC(=O)C2CC2C)cc1` (centres undefined), the protection from apoptosis is 0.884% (inactive). The same measure for `Cc1cc(N/N=C\c2ccc(Br)cc2)nc(-n2nc(C)cc2C)n1`: 101% (active); for `Oc1c(CN2CCCC2)cc(COCc2ccccc2)c2cccnc12`: 73% (inactive); for `Fc1ccccc1COc1cccc2cccnc12`: -7.41% (inactive). Consider `Cc1cccc(-n2ncc3c(=O)[nH]c(SCC(=O)Nc4cc(C)on4)nc32)c1`, for which the protection from apoptosis is 1.12% (inactive). Take `COc1cc(NC(=O)c2[nH]cnc2C(N)=O)cc(C(=O)Nc2cccc(C(F)(F)F)c2)c1`: the protection from apoptosis was 114% (active). Take `COC(=O)[C@]1(CC(C)C)N[C@H](c2ccc(SC3CCCCC3)cc2)[C@@H]2C(=O)N(C)C(=O)[C@@H]21`: the protection from apoptosis was 2.66% (inactive).
